Hit rate of the full screen: of about 16,000 compounds, about 5,700 (36%) were called active. Not shown: some 24% with an inconclusive outcome. Calls come from the whole dose curve; as a rule, active = well fitted curve in the direction sought with a large enough effect; inconclusive = small, poorly fitted or top-dose-only effect, or effect the other way; inactive = no such curve, though single readings can be large or run the other way. The list shows a part of the results.
Target: Cytochrome P450 1A2 (Homo sapiens) (UniProt P05177)
Test: Cytochrome panel assay with activity outcomes
Conditions: recombinant CYP, pro-luciferin dealkylation, luminescence, p450-cyp1a2; series mostly up to 57.1 µM
% is set by controls: 0 for no effect and ±100 for the full control effect.

Chain of Cytochrome P450 1A2 (Homo sapiens) (P05177 whole entry, looked up): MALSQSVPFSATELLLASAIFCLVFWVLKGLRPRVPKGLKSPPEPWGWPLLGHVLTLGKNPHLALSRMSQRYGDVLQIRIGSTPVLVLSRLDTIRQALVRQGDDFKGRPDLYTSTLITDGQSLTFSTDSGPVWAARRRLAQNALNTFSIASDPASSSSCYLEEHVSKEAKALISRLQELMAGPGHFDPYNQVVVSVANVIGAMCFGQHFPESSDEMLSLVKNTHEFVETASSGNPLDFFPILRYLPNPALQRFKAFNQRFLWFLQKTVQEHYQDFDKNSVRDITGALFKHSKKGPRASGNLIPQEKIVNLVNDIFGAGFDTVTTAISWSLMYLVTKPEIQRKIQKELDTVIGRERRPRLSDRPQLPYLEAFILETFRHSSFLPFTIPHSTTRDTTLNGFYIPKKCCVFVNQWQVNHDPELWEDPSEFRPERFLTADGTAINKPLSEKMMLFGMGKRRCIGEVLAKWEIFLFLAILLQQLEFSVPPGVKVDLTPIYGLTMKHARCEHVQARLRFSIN

AC50, active:
Cc1cc(C(=O)OC2CCOC2=O)c2ccccc2n1 (configuration not stated) 2.82 µM
c1cncc(-c2cc(-n3ccnc3)ncn2)c1 0.1 µM
Cn1ccnc1SCC(=O)Nc1sccc1C#N 3.16 µM
COc1ncc2ncc(=O)n(Cc3cccs3)c2n1 10 µM
Cc1cccc(/C=N\Nc2cn[nH]c(=O)c2Cl)c1 5.01 µM
Cc1ccccc1-c1cc(-c2ccccc2O)on1 2.51 µM
N#Cc1cccc(-c2ccc3ncnc(N4CCNCC4)c3c2)c1 0.631 µM
CCCCNc1cc(=O)oc2ccccc12 0.708 µM
Cc1ncc(N=Nc2ccccc2Cl)c(-c2ccccc2)n1 0.631 µM
CCOc1[nH]n(-c2ccccc2)c(=O)c1C=Nc1ccc(Cl)cc1 2 µM
O=C(CSc1nc2ccccc2s1)Nc1nccs1 2.24 µM

AC50, inactive:
C#C[C@@]1(O)CC[C@@H]2[C@@H]3CCC4=CC(=O)CC[C@@H]4[C@H]3CC[C@]21CC
O=C(c1csnn1)N1CCC2(CC1)CCN(c1ccncc1)CC2
COC(=O)C1=C(C)C(c2ccc(OC)cc2)NC(=S)N1 (configuration not stated)
CCS(=O)(=O)N1CCC(C(=O)NCCCOC)CC1
CCN[C@@H]1C[C@H](C)S(=O)(=O)c2sc(S(N)(=O)=O)cc21
COc1ccc(C(=O)N2CCC3(CCN(C)CC3)CC2)cc1
COc1ccc(C(=O)N2CCC3(CCCN(Cc4ccccc4)C3)CC2)cc1
O=C(Nc1ccc(S(=O)(=O)N2CCCCC2)cc1)c1ccc(CN2CCc3ccccc3C2)cc1
Cc1sc2ncn(CC(=O)NCCCC(=O)N3CCN(c4ncccn4)CC3)c(=O)c2c1C
O=S(=O)(c1ccccc1)N1CCC2(CC1)CN(c1ccccn1)C2
COc1ccc(CCNC(=O)CCN2C(=O)C(C)Oc3ccc(C)cc32)cc1OC (configuration not stated)

activity, negative = inhibition, inactive:
O=C(O)CSSCC(=O)O -2.44% [at 11.4 µM]
N[C@@H](CSCc1ccc(I)cc1)C(=O)O -12% [at 2.29 µM]
O=C(NNC(=O)c1ccncc1)c1ccncc1 -7.18% [at 11.4 µM]
CCOc1ccccc1Nc1ccc(N)cc1S(=O)(=O)O -12.6% [at 2.29 µM]
NCCSCCC(=O)O -2.89% [at 11.4 µM]

Source: PubChem BioAssay AID1851 (National Center for Advancing Translational Sciences (NCATS), 2009)
